The panel holds about 83,000 compounds, 20% with a hit somewhere; the sample as a whole holds those more often.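 Step 1: grow cells in 96-well plates. Step 2: add test compound at a single concentration. Step 3: incubate 48 h. Step 4: record percent growth.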 Active and inactive are the calls of the source. The calls were made as follows: active = growth percent below 10; inactive = the rest.
What was measured:
Test in all cases: NCI-60 one-dose screen, 48 h (100 = growth as untreated, 0 = no growth, -100 = all killed)
Details in all cases: 10 µM unless noted
EKVX NSCLC = tested on: EKVX NSCLC
SN12C renal = tested on: SN12C renal
UO-31 renal = tested on: UO-31 renal
TK-10 renal = tested on: TK-10 renal
ACHN renal = tested on: ACHN renal
CAKI-1 renal = tested on: CAKI-1 renal
A498 renal = tested on: A498 renal
CCRF-CEM leukemia = tested on: CCRF-CEM leukemia
MOLT-4 leukemia = tested on: MOLT-4 leukemia
SR leukemia = tested on: SR leukemia

Measured: growth

O=C(Nc1ccc(I)cc1F)c1cc(Cl)ccc1O
active: EKVX NSCLC 7.55% | SN12C renal 2.43% | UO-31 renal 9.04% | ACHN renal 6.15% | CAKI-1 renal -12% | A498 renal -64.4% | CCRF-CEM leukemia 7.89% | MOLT-4 leukemia -30.5%
inactive: TK-10 renal 10.5%

COc1c(B(O)O)cccc1-c1nc2ccc3[nH]ncc3c2c2c1C1CCC2C1 (stereo unspecified)
active: CAKI-1 renal 1.43%
inactive: EKVX NSCLC 101% | SN12C renal 59.8% | UO-31 renal 29.3% | TK-10 renal 44.2% | ACHN renal 63.2% | A498 renal 87.2% | CCRF-CEM leukemia 20.5% | MOLT-4 leukemia 52.8%

Cc1c(C(=O)OCCO)cc(-c2ccc(Cl)cc2)n1-c1ccc(Cl)cc1Cl
inactive: EKVX NSCLC 63.8% | SN12C renal 61.1% | UO-31 renal 69.4% | TK-10 renal 101% | ACHN renal 71.4% | CAKI-1 renal 63.6% | A498 renal 77.3% | CCRF-CEM leukemia 65.4% | MOLT-4 leukemia 49.8%

O=c1oc2ccc(-c3ccc(F)cc3F)cc2c(=O)n1-c1ccc(Cl)c(C(F)(F)F)c1
active: CAKI-1 renal -8.76% | A498 renal -43.5% | MOLT-4 leukemia 6.67%
inactive: EKVX NSCLC 55.4% | SN12C renal 11.2% | UO-31 renal 75.6% | TK-10 renal 15.8% | ACHN renal 18.2% | CCRF-CEM leukemia 13.2%

Cc1nc2ccccc2c(/C=C/c2ccc(F)cc2)c1C(N)=O
inactive: EKVX NSCLC 94.8% | SN12C renal 102% | UO-31 renal 80.9% | TK-10 renal 134% | ACHN renal 100% | CAKI-1 renal 87.2% | A498 renal 89.2% | CCRF-CEM leukemia 93.6% | MOLT-4 leukemia 111%

O=c1oc2ccc(I)cc2c(=O)n1-c1ccc(Cl)cc1F
inactive: TK-10 renal 10.5%
active: EKVX NSCLC 9.47% | SN12C renal 2.21% | UO-31 renal 2.47% | ACHN renal 3.57% | CAKI-1 renal -16.9% | A498 renal -68.3% | CCRF-CEM leukemia 7.77% | MOLT-4 leukemia -11.1%

COc1ccc(/C=C/C(=O)c2c(C)nc3ccccc3c2/C=C/c2ccccc2)c(OC)c1
inactive: EKVX NSCLC 76.9% | SN12C renal 84.3% | UO-31 renal 61.4% | TK-10 renal 123% | ACHN renal 79.5% | CAKI-1 renal 55.9% | A498 renal 97.3% | CCRF-CEM leukemia 76.5% | MOLT-4 leukemia 48.6%

O=c1oc2ccc(I)cc2c(=O)n1-c1ccc(F)cc1F
inactive: EKVX NSCLC 59.2% | SN12C renal 10.9% | TK-10 renal 11.6% | ACHN renal 19.6% | CCRF-CEM leukemia 17.2% | MOLT-4 leukemia 13.8%
active: UO-31 renal 7.61% | CAKI-1 renal -17.5% | A498 renal -43.9%

O=c1oc2ccc(Br)cc2c(=O)n1-c1ccc(I)cc1F
inactive: EKVX NSCLC 12.5%
active: SN12C renal -1.37% | UO-31 renal 7.32% | TK-10 renal 7.64% | ACHN renal 3.46% | CAKI-1 renal -8.71% | A498 renal -70.2% | CCRF-CEM leukemia 7.41% | MOLT-4 leukemia -26.3%

O=C(Nc1ccc(Br)cc1F)c1cc(Cl)ccc1O
active: EKVX NSCLC 8.37% | SN12C renal -5.66% | UO-31 renal 9.99% | TK-10 renal 0.819% | ACHN renal 0.275% | CAKI-1 renal -21.3% | A498 renal -70.2% | CCRF-CEM leukemia 5.57% | MOLT-4 leukemia -28.1%

Nc1cccc(Nc2cc(S(=O)(=O)O)c(N)c3c2C(=O)c2ccccc2C3=O)c1
inactive: EKVX NSCLC 85.1% | SN12C renal 99% | UO-31 renal 110% | TK-10 renal 107% | ACHN renal 96.3% | CAKI-1 renal 92.8% | A498 renal 102% | CCRF-CEM leukemia 101% | MOLT-4 leukemia 103% | SR leukemia 115%

O=C(/C=C/c1ccc(Cl)cc1)c1ccc(Nc2nc(NCCO)nc(N3CCOCC3)n2)cc1
inactive: EKVX NSCLC 94% | SN12C renal 88.4% | UO-31 renal 56% | TK-10 renal 111% | ACHN renal 82.5% | CAKI-1 renal 77.6% | A498 renal 92.6% | CCRF-CEM leukemia 82.8% | MOLT-4 leukemia 71.3% | SR leukemia 19.8%

CNCCNc1nc2ccccc2c2c(=O)c3cccc(OC)c3sc12
inactive: EKVX NSCLC 22.8% | SN12C renal 45.2% | UO-31 renal 24.9% | TK-10 renal 44.1% | ACHN renal 12.5% | CAKI-1 renal 36.1% | CCRF-CEM leukemia 12.2%
active: A498 renal 3.67% | MOLT-4 leukemia 0.177% | SR leukemia -1.21%

O=C(CCc1nnc2sc(COc3ccccc3)nn12)c1nc2ncccc2[nH]1
inactive: EKVX NSCLC 102% | SN12C renal 96.3% | UO-31 renal 69% | TK-10 renal 124% | ACHN renal 107% | CAKI-1 renal 84.4% | A498 renal 66.8% | CCRF-CEM leukemia 118% | MOLT-4 leukemia 113%

O=c1oc2ccc(I)cc2c(=O)n1-c1ccc(I)cc1F
inactive: TK-10 renal 11.3%
active: EKVX NSCLC 9.77% | SN12C renal 4.52% | UO-31 renal 8.63% | ACHN renal 4.07% | CAKI-1 renal -20.2% | A498 renal -73.3% | CCRF-CEM leukemia 6.91% | MOLT-4 leukemia -35.6%

COc1cc(C2C(C#N)=C(N)OC3=C2C(=O)c2ccccc2C3=O)cc(OC)c1O (stereo unspecified)
active: A498 renal -8.45%
inactive: EKVX NSCLC 78.9% | SN12C renal 47.5% | UO-31 renal 36% | TK-10 renal 70.1% | ACHN renal 41.2% | CAKI-1 renal 38.8% | CCRF-CEM leukemia 106% | MOLT-4 leukemia 105% | SR leukemia 38.1%

COc1ccc(C2Nc3nc(OC)n(C)c(=O)c3N=C3c4ccccc4C(=O)C32)cc1 (stereo unspecified)
inactive: EKVX NSCLC 81.9% | SN12C renal 86.6% | UO-31 renal 94.2% | TK-10 renal 124% | ACHN renal 85.3% | CAKI-1 renal 54.4% | A498 renal 105% | CCRF-CEM leukemia 87.9% | MOLT-4 leukemia 77.3%

O=C(Nc1ccc(Cl)cc1F)c1cc(F)ccc1O
active: EKVX NSCLC 8.76% | SN12C renal 3.23% | UO-31 renal 5.66% | ACHN renal 3.61% | CAKI-1 renal -14.3% | A498 renal -55.6% | CCRF-CEM leukemia 8.63% | MOLT-4 leukemia -13.3%
inactive: TK-10 renal 14%

COc1cccc2c1C=C1CCCCC3=Cc4c(OC)cccc4OC13O2
inactive: EKVX NSCLC 60.5% | SN12C renal 49.5% | UO-31 renal 44.5% | TK-10 renal 74.7% | ACHN renal 38.7% | CAKI-1 renal 47.8% | A498 renal 35.9% | CCRF-CEM leukemia 27.9% | MOLT-4 leukemia 29.1% | SR leukemia 28.6%

COC(=O)/C(CCC=C(C)C)=C1\[C@@H](OC(C)=O)C[C@@]2(C)[C@H]1C[C@@H](O)[C@H]1[C@@]3(C)CC[C@H](NC(=O)c4cnccn4)[C@@H](C)[C@@H]3CC[C@@]12C
inactive: EKVX NSCLC 94.1% | SN12C renal 95.7% | UO-31 renal 85.6% | TK-10 renal 117% | ACHN renal 101% | CAKI-1 renal 92% | A498 renal 108% | CCRF-CEM leukemia 103% | MOLT-4 leukemia 83.9%

O=C1/C(=C/c2ccc(O)cc2)COc2ccc(O)c(O)c21
active: SN12C renal -4.74% | UO-31 renal -88.5% | ACHN renal -16.2% | CAKI-1 renal 6.4% | CCRF-CEM leukemia 9.61% | MOLT-4 leukemia 4.43%
inactive: EKVX NSCLC 71.5% | TK-10 renal 54.1% | A498 renal 98.4% | SR leukemia 12.7%

CCOC(=O)c1c2c(n3cccc(Cl)c13)C(=O)c1ncccc1C2=O
inactive: EKVX NSCLC 75.7% | SN12C renal 16.6% | UO-31 renal 43.9% | TK-10 renal 75.6% | ACHN renal 26.4% | CAKI-1 renal 25.8% | A498 renal 79.3% | CCRF-CEM leukemia 84.2% | MOLT-4 leukemia 95.8% | SR leukemia 58.3%

CN(O)c1nc(N(C)O)nc(N2CCOCC2)n1
inactive: SN12C renal 53.7% | UO-31 renal 12.7% | TK-10 renal 16.3% | ACHN renal 17.5% | A498 renal 89.6% | MOLT-4 leukemia 22.1%
active: EKVX NSCLC 5.22% | CAKI-1 renal -11.2% | CCRF-CEM leukemia 5.09%

CCOC(=O)c1c(C=O)nc2ccccc2c1/C=C/c1ccc(Cl)cc1
inactive: EKVX NSCLC 81.6% | SN12C renal 96.7% | UO-31 renal 72.7% | TK-10 renal 122% | ACHN renal 89.1% | CAKI-1 renal 89.6% | A498 renal 103% | CCRF-CEM leukemia 76.6% | MOLT-4 leukemia 78.9%

O=C(c1ccccc1)N(C(=S)NCCc1ccc(Cl)cc1)c1ccc(Cl)cc1
inactive: EKVX NSCLC 83.5% | SN12C renal 66.1% | UO-31 renal 59.1% | TK-10 renal 44.3% | ACHN renal 64.5% | CAKI-1 renal 42.1% | A498 renal 91.4% | CCRF-CEM leukemia 80.7%
active: MOLT-4 leukemia -10.7%

O=C(NN1C(=O)CSC1c1ccc(Cl)cc1)c1[nH]c2ccc(F)cc2c1-c1ccccc1 (stereo unspecified)
inactive: EKVX NSCLC 49.3% | SN12C renal 44.1% | UO-31 renal 36.3% | TK-10 renal 66.9% | ACHN renal 43.8% | CAKI-1 renal 32.1% | A498 renal 84.3% | CCRF-CEM leukemia 34.3% | MOLT-4 leukemia 34.1% | SR leukemia 48.9%

O=C(Nc1ccc(Cl)cc1F)c1cc(Br)ccc1O
active: EKVX NSCLC 9.24% | SN12C renal 1.01% | UO-31 renal 5.96% | TK-10 renal 5.64% | ACHN renal 2.84% | CAKI-1 renal -10.7% | A498 renal -62.9% | MOLT-4 leukemia 0.561%
inactive: CCRF-CEM leukemia 15.1%

O=C(Nc1ncc(Cc2cccc(C(F)(F)F)c2)s1)C1COc2ccccc2O1 (stereo unspecified)
inactive: EKVX NSCLC 75.5% | SN12C renal 88.8% | UO-31 renal 73.7% | TK-10 renal 97.1% | ACHN renal 97.4% | CAKI-1 renal 84.2% | A498 renal 106% | CCRF-CEM leukemia 86.7% | MOLT-4 leukemia 80.2% | SR leukemia 106%

From PubChem BioAssay (NCI)
